YB-1 expression: YB-1 expression inhibition; 30,000 tested, 0.37% active; U2OS, qRT-PCR YB-1 vs CDIP delta delta Cp, 16 h; active compounds read high; zero = DMSO, each unit about twofold; delta delta Cp (YB-1 minus CDIP) (test concentration not listed);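 active means delta delta Cp rounded down to an integer at or above 3, about 3 SD of DMSO wells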;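 further: higher means less YB-1 transcript or more CDIP transcript relative to DMSO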
ROS inducer: inducers of reactive oxygen species in cancer cells. U2OS ROS induction, H2DCF-DA fluorescence. ROS induction (% of piperlongumine), % at 10 µM. 46,000 tested, 2% active. AID 624156; in the data active means ROS induction above about 79%, passing the limit was not always enough;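 further: 0% = DMSO vehicle median and 100% = reference compound median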
* = called active by the depositor. In the library only some 2.3% were active in any assay of this set; here they are far more common.

Screening Clc1ccccc1CSc1nnc(Cn2cnc3ccccc32)n1-c1ccccc1 returned ROS inducer 4.
C[C@H](CO)N1C[C@H](C)[C@@H](CN(C)Cc2ccc3c(c2)OCO3)Oc2c(NC(=O)CCCCCC(=O)Nc3ccccc3N)cccc2C1=O was read as YB-1 expression 0.39 and ROS inducer 39.
Cc1ccc(CNC(=O)CSc2nc(NC3CCCCC3)c3ccccc3n2)cc1 was read as ROS inducer 12.
C[C@@H]1CN([C@@H](C)CO)C(=O)c2cc(NS(C)(=O)=O)ccc2O[C@@H]1CN(C)S(C)(=O)=O was read as YB-1 expression 0.076 and ROS inducer -4.
Cc1ccc(N(CC(=O)NC2CCCC2)S(C)(=O)=O)cc1Cl was read as ROS inducer -8.
For C[C@H]1CN([C@@H](C)CO)C(=O)Cc2cc(NC(=O)Nc3cccc4ccccc34)ccc2O[C@@H]1CN(C)Cc1ccc(-c2ccccc2)cc1 the results were YB-1 expression 0.64 and ROS inducer 132*.
For Cc1cccc(NC(=O)COc2ccc(S(=O)(=O)N3CCCCC3)cc2Cl)c1C the results were ROS inducer -5.
Screening COc1cc(/C=C2\SC(N(C)c3ccc(O)cc3)=NC2=O)ccc1OCC(=O)O returned ROS inducer -3.
CC1=C(C(=O)Nc2cc(C)ccc2C)C(c2ccc(N(C)C)cc2)NC(=S)N1 (configuration not stated) was read as ROS inducer 39.
For Cc1ccc(-c2cc(=O)c3ccc4ccccc4c3o2)cc1 the results were ROS inducer 95*.
For COCCOC(=O)N1C(=O)[C@@]2(c3ccccc31)[C@H](c1ccc(O)cc1)N1[C@H](c3ccccc3)[C@H](c3ccccc3)OC(=O)[C@H]1[C@@H]2C(=O)NC[C@H](O)c1ccccc1 the results were YB-1 expression -0.41 and ROS inducer 10.
`CCn1c(SCC(=O)Nc2cc(Cl)ccc2Cl)nnc1-c1ccncc1` gave ROS inducer -5.
C[C@H](CO)N1C[C@H](C)[C@H](CN(C)Cc2ccccc2)Oc2c(NC(=O)c3nc4ccccc4s3)cccc2C1=O was read as YB-1 expression 0.36 and ROS inducer 22.
`Cc1cccc(N2CCN(CC(O)CN3C(=O)c4ccccc4C3=O)CC2)c1` (configuration not stated) gave ROS inducer 2.
`C[C@H]1CN([C@@H](C)CO)C(=O)c2cccc(NC(=O)Nc3ccccc3)c2O[C@@H]1CN(C)Cc1ccc(Cl)c(Cl)c1` gave YB-1 expression 0.11 and ROS inducer 89*.
Screening COCCOC(=O)N1C(=O)[C@@]2(c3cc(C#CCCO)ccc31)[C@H](C(=O)NC[C@H](O)c1ccccc1)[C@H]1C(=O)O[C@H](c3ccccc3)[C@H](c3ccccc3)N1[C@@H]2c1ccccc1OCCO returned YB-1 expression 0.2 and ROS inducer 23.
`CN(C)CCN(C(=O)C1CCCCC1)c1nc2ccc(Br)cc2s1` gave ROS inducer 94*.
Screening COc1cc(-c2oc3cc(O)cc(O)c3c(=O)c2O[C@@H]2O[C@H](CO)[C@@H](O)[C@H](O)[C@H]2O)ccc1O[C@@H]1O[C@H](CO)[C@@H](O)[C@H](O)[C@H]1O returned YB-1 expression -0.92 and ROS inducer -6.
For C[C@@H]1CN([C@H](C)CO)C(=O)Cc2cc(NC(=O)C3CC3)ccc2O[C@@H]1CN(C)S(=O)(=O)c1ccc(Cl)cc1 the results were YB-1 expression -0.4 and ROS inducer 5.
For COc1c(N2CCNC(C)C2)c(F)cc2c(=O)c(C(=O)O)cn(C3CC3)c12 (configuration not stated) the results were YB-1 expression 0.1 and ROS inducer 1.
For C[C@@H]1CCCCO[C@H](CN(C)Cc2ccc(C(F)(F)F)cc2)[C@@H](C)CN([C@H](C)CO)C(=O)c2cc(NC(=O)Nc3ccccc3)ccc2O1 the results were YB-1 expression 0.084 and ROS inducer 137*.
For CCOC(=O)C(C)Oc1ccc2c(-c3ccccc3)cc(=O)oc2c1 (configuration not stated) the results were YB-1 expression -0.007 and ROS inducer 107*.
Screening N#CC1=C(N)Nc2c(c(=O)oc3ccccc23)C1c1ccc(Br)cc1 (configuration not stated) returned YB-1 expression -0.4 and ROS inducer 81*.
C[C@@H]1CN([C@H](C)CO)C(=O)c2cccc(NC(=O)CCCCCC(=O)Nc3ccccc3N)c2O[C@@H]1CN(C)Cc1ccc(C(F)(F)F)cc1 was read as YB-1 expression 0.22 and ROS inducer 57.
For C[C@@H]1CN([C@@H](C)CO)C(=O)c2cccc(NC(=O)c3ccc(-c4nccs4)cc3)c2O[C@@H]1CN(C)C(=O)Nc1ccc(F)cc1 the results were YB-1 expression -0.075 and ROS inducer 8.
Screening C[C@H](CO)N1C[C@H](C)[C@@H](CN(C)Cc2ccc(Oc3ccccc3)cc2)Oc2c(NS(=O)(=O)c3cn(C)cn3)cccc2C1=O returned YB-1 expression -0.29 and ROS inducer 7.
Screening C[C@@H]1CCCCO[C@@H](CN(C)C(=O)Nc2ccccc2)[C@@H](C)CN([C@H](C)CO)C(=O)c2cc(NS(=O)(=O)c3ccccc3)ccc2O1 returned YB-1 expression -0.96 and ROS inducer 2.
Screening COc1ccc(/C=C/C(=O)O[C@H]2[C@H](O[C@H]3[C@@H]4C=CO[C@@H](O[C@@H]5O[C@H](CO)[C@@H](O)[C@H](O)[C@H]5O)[C@@H]4[C@@]4(CO)O[C@@H]34)O[C@@H](C)[C@H](O)[C@H]2OC(C)=O)cc1 returned YB-1 expression 10* and ROS inducer -9.
For CN(C)c1ccc(-c2nc3ccc4ccccc4c3c3c2CCC3)cc1 the results were YB-1 expression -0.44 and ROS inducer 10.
`CCOC(=O)CSc1nc(Nc2ccc(OC)cc2)c2cnc(N(CC)CC)nc2n1` gave YB-1 expression 0.2 and ROS inducer inconclusive.
`C[C@@H]1CCCCO[C@@H](CN(C)C(=O)Nc2ccccc2)[C@@H](C)CN([C@H](C)CO)C(=O)c2cc(NC(=O)c3ccncc3)ccc2O1` gave YB-1 expression 0.27 and ROS inducer 13.
Screening Cc1ccsc1C(N)=S returned ROS inducer -11.
C[C@@H]1CCCCO[C@@H](CN(C)C(=O)Nc2ccc(C(F)(F)F)cc2)[C@@H](C)CN([C@H](C)CO)C(=O)c2cc(NS(=O)(=O)c3ccccc3)ccc2O1 was read as YB-1 expression -0.21 and ROS inducer 102*.
For C[C@H](CO)N1C[C@H](C)[C@@H](CN(C)C)Oc2c(NC(=O)c3ccc(-c4nccs4)cc3)cccc2C1=O the results were YB-1 expression -0.33 and ROS inducer 3.
Screening Cc1noc(C)c1NC(=O)N(C)C[C@H]1Oc2c(NS(=O)(=O)c3ccccc3)cccc2C(=O)N([C@H](C)CO)C[C@H]1C returned YB-1 expression -0.31 and ROS inducer 0.
`Nc1nc(SCc2nc(-c3ccccc3)no2)[nH]c(=O)c1-c1ccccc1` gave ROS inducer 106*.
Screening COc1ccc(S(=O)(=O)Nc2ccc3c(c2)C(=O)N([C@H](C)CO)C[C@H](C)[C@@H](CN(C)Cc2ccc(Cl)c(Cl)c2)OCCCC[C@@H](C)O3)cc1 returned YB-1 expression -0.83 and ROS inducer 151*.
`Cc1cc(Br)ccc1NC(=O)CCN1C(=O)c2ccccc2S1(=O)=O` gave ROS inducer 19.
Screening C[C@H](CO)N1C[C@H](C)[C@H](CN(C)CC2CC2)Oc2c(NC(=O)C3CC3)cccc2C1=O returned YB-1 expression -0.05 and ROS inducer 19.
O=C(CC(C(=O)N1CCc2ccccc21)C(=O)N1CCc2ccccc21)c1ccccc1 was read as YB-1 expression 0.022 and ROS inducer 15.
COCCOC(=O)N1C(=O)[C@@]2(c3ccccc31)[C@H](c1ccc(OCCO)cc1)N1[C@H](c3ccccc3)[C@H](c3ccccc3)OC(=O)[C@H]1[C@@H]2C(=O)NC[C@H](O)c1ccccc1 was read as YB-1 expression -0.51 and ROS inducer 189*.
For Cc1noc(C)c1S(=O)(=O)Nc1ccc2c(c1)C(=O)N([C@H](C)CO)C[C@H](C)[C@@H](CN(C)Cc1ccc(Cl)c(Cl)c1)O2 the results were YB-1 expression -0.026 and ROS inducer 72.

Screening results from PubChem BioAssay.
